{
  "source": "PubChem BioAssay (NCATS)",
  "key": {"[1]": {"biological_target": "Cytochrome P450 3A4 (Homo sapiens) (UniProt P08684)", "sequence (P08684 whole entry, looked up)": "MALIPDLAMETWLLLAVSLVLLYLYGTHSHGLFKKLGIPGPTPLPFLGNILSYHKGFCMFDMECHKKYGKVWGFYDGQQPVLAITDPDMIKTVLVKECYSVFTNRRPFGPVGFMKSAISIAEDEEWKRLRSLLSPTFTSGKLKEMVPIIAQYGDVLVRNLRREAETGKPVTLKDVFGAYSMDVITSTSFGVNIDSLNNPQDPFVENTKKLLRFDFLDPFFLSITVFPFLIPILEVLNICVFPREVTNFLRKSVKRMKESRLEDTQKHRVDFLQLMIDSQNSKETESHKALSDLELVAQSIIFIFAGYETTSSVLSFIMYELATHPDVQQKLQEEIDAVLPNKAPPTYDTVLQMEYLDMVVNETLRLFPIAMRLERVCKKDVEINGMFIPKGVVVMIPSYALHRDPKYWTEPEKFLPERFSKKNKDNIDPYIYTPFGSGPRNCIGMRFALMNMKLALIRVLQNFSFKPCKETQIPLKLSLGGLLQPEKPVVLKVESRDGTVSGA", "experiment": "qHTS Assay for Activators of Cytochrome P450 3A4 (AID 885); further: nearly all actives have a fitted effect of over 65% in size; further: potency means the concentration at half of the fitted maximal effect", "how_it_was_run": "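Luminescent readout of luciferin formed from 25 uM Luciferin-PPXE (KM level) by 20 nM CYP3A4 in 200 mM KPO4, with 60 min NADPH-driven reaction at room temperature after 10 min compound exposure. Ketoconazole (57 uM) defined 100% inhibition.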"}, "[2]": {"biological_target": "Muscarinic acetylcholine receptor M1 (Rattus norvegicus) (UniProt P08482)", "sequence (P08482 whole entry, looked up)": "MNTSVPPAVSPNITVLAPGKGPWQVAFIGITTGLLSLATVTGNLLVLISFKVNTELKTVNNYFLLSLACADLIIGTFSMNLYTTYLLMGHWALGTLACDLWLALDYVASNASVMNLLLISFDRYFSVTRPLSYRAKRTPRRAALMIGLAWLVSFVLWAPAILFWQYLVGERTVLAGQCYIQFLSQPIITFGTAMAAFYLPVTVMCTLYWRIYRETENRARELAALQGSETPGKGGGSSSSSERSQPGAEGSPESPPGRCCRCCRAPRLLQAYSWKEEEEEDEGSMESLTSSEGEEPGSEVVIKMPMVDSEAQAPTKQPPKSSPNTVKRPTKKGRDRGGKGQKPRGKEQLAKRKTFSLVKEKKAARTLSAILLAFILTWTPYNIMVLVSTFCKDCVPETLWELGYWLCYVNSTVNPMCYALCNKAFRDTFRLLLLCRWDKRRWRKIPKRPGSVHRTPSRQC", "experiment": "qHTS Assay for Antagonists of Acetylcholine Muscarinic M1 Receptor: Kinetic Measurement of Intracellular Calcium Response (AID 943); further: nearly all actives have a fitted effect of over 75% in size; further: potency means the concentration at half of the fitted maximal effect", "how_it_was_run": "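Antagonism is measured as inhibition of the carbachol-evoked calcium rise in CHO cells transfected with rat M1. Cells are dye-loaded, exposed to compound for 10 min, then stimulated with 100 nM carbachol (EC80).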"}, "[3]": {"biological_target": "Cytochrome P450 3A4 (Homo sapiens) (UniProt P08684)", "experiment": "qHTS Assay for Inhibitors and Substrates of Cytochrome P450 3A4 (AID 884); further: nearly all actives have a fitted effect of over 50% in size; further: potency means the concentration at half of the fitted maximal effect", "how_it_was_run": "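Luminescent readout of luciferin produced by CYP3A4 (20 nM) dealkylation of Luciferin-PPXE, 25 uM (its KM). NADPH-driven reaction ran 60 min at RT after 10 min compound preincubation; data scaled to 57 uM ketoconazole as 100% inhibition.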"}, "[4]": {"experiment": "Cellular Toxicity (caspase-3) Jurkat (AID 655)", "conditions": "Jurkat caspase-3 activation, luminescence; caspase-3 activation: at 92.2 µM (top of the series), DMSO = 0%, tamoxifen = 100%", "how_it_was_run": "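Luminescent Caspase-Glo 3/7 read-out (20 min, room temperature) after 16 h compound treatment at 37 C of 5000 Jurkat cells per well. AC50 derived by Hill-equation fitting, scaled between DMSO basal and 100 uM tamoxifen stimulation.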"}, "[5]": {"experiment": "Cellular Toxicity (caspase-3) BJ (AID 658)", "conditions": "Potency: caspase-3 activation", "how_it_was_run": "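qHTS, BJ fibroblasts, 1000 cells/well; 5 hr preincubation, 16 hr compound, 37 °C; Caspase-Glo 3/7 reagent, 1 hr RT; luminescence. DMSO = 0%, 10 uM staurosporine = 100%. Hill-equation AC50.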"}, "[6]": {"experiment": "Cellular Toxicity (caspase-3) Hek293 (AID 664)", "conditions": "HEK293 caspase-3 activation, DMSO = 0%, 100 µM tamoxifen = 100%; at 92.2 µM (top of the series)", "how_it_was_run": "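qHTS, HEK293 (human embryonic kidney), 16 h cpd exposure in complete medium. Caspase-3/7 activation = luminescence increase; normalized to DMSO/100 uM tamoxifen; Hill-fit AC50.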"}, "[7]": {"experiment": "Cell Viability - LYMP2-007 (AID 979); further: nearly all actives have a fitted effect of over 60% in size", "how_it_was_run": "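Cells are seeded at 2500 per well and rested 5 hr. Compounds are then added over a concentration series for 24 hr at 37 C. CellTiter-Glo is added for 30 min at room temperature before luminescence reading.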"}, "[8]": {"biological_target": "Vitamin D3 receptor (Homo sapiens) (UniProt P11473)", "sequence (P11473 whole entry, looked up)": "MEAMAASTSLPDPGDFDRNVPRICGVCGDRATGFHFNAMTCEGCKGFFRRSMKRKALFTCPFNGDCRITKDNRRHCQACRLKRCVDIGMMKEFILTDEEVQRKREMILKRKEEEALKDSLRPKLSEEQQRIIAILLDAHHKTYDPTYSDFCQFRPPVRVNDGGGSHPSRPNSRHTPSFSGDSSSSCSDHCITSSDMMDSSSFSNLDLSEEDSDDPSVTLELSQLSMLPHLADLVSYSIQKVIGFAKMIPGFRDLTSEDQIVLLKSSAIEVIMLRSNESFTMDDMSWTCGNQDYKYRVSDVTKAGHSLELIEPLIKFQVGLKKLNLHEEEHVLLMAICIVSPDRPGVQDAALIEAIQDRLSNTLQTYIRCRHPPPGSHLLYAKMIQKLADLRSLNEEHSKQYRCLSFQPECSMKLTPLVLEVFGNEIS", "experiment": "qHTS assay for small molecule antagonists of vitamin D receptor signaling (AID 588541; calls by dose curve)", "how_it_was_run": "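VDR-UAS-bla HEK293T cells in 2% charcoal-stripped FBS were stimulated with 1-alpha,25-dihydroxyvitamin D3 (3 nM final) plus compound for 16 h at 37 C. The beta-lactamase CCF4 readout was normalized to 50 nM agonist and DMSO, and Hill fits gave IC50.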"}, "[9]": {"biological_target": "Vitamin D3 receptor (Homo sapiens) (UniProt P11473)", "experiment": "qHTS assay for small molecule agonists of vitamin D receptor signaling (AID 588543; calls by dose curve)", "how_it_was_run": "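Agonist-mode beta-lactamase reporter: HEK293T VDR-UAS-bla cells in charcoal-stripped 2% FBS, compound series 16 h 37 C, CCF4 2 h RT. EC50 from Hill fit, scaled against DMSO and 50 nM calcitriol control.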"}, "[10]": {"experiment": "qHTS assay for small molecule agonists of the antioxidant response element (ARE) signaling pathway (AID 651741; active means well fitted activation curve with a large enough effect in the signal ratio; the % refers to the signal ratio; further: potency means the concentration at half of the fitted maximal effect)", "how_it_was_run": "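Stably integrated ARE-beta-lactamase reporter HepG2 cells; 16 h compound incubation, 37 C; LiveBLAzer FRET substrate 2 h at room temperature; fluorescence intensity.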"}, "[11]": {"experiment": "qHTS assay for small molecule activators of the human pregnane X receptor (PXR) signaling pathway (AID 720659; call rule not given here)"}, "[12]": {"experiment": "Cell Viability - NIH 3T3 (AID 541); further: nearly all actives have a fitted effect of over 25% in size", "conditions": "NIH 3T3 cell viability, qHTS; activity change, negative = cytotoxicity: at 92.2 µM (top of the series)", "how_it_was_run": "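Cells seeded at 1000/well, rested 5 hr at 37 °C, then dosed and incubated 40 hr at 37 °C. CellTiter-Glo added, 20 min room temperature, luminescence read. AC50 by Hill fit.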"}, "[13]": {"biological_target": "Glucocorticoid receptor (Homo sapiens) (UniProt P04150)", "sequence (P04150 whole entry, looked up)": "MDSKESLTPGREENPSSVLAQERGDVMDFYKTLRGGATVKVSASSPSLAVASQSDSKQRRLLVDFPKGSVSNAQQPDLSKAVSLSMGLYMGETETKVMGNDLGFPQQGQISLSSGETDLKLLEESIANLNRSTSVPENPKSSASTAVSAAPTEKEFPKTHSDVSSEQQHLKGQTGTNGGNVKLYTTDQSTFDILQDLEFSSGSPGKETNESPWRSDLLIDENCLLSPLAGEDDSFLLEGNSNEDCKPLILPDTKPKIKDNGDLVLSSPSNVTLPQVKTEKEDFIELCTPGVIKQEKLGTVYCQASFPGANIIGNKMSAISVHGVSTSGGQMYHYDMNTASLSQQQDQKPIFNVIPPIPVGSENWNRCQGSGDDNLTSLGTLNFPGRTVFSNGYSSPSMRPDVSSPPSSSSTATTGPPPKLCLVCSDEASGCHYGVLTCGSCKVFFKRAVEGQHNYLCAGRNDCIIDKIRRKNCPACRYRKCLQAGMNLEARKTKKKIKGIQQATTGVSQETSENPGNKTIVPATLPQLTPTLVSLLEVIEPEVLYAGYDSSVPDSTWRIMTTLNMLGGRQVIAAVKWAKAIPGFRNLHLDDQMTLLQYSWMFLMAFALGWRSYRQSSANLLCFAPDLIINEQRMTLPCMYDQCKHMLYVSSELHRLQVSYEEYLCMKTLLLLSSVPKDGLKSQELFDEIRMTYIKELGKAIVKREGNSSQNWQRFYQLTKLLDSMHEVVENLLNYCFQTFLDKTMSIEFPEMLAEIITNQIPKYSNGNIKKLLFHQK", "experiment": "qHTS assay for small molecule agonists of glucocorticoid receptor signaling (AID 588532; active means well fitted curve in the direction sought with a large enough effect in the signal ratio, with a control signal flat; the % refers to the signal ratio)", "conditions": "HeLa MMTV-bla, beta-lactamase ratio, agonist, 18 h; stronger effect = higher value; percent of dexamethasone control, DMSO zero", "how_it_was_run": "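MMTV-bla HeLa beta-lactamase reporter cells in 1% charcoal/dextran FBS medium, compounds up to 92 uM for 18 h at 37 C, CCF4 readout; normalized to 0.1 uM dexamethasone (100%), EC50 and efficacy from Hill fits.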"}, "[14]": {"experiment": "qHTS assay for small molecule antagonists of peroxisome proliferator-activated receptor delta signaling (AID 588535)", "conditions": "HEK293T PPARd-UAS-bla, beta-lactamase FRET ratio, 18 h; 460 nm channel", "how_it_was_run": "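Fluorescence from CCF4-loaded GeneBLAzer PPAR-delta-UAS-bla HEK293T cells (2 hrs RT loading) quantified reporter inhibition after an 18 hr, 37 C compound exposure across a titration.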"}, "[15]": {"biological_target": "Peroxisome proliferator-activated receptor gamma (Homo sapiens) (UniProt P37231)", "sequence (P37231 whole entry, looked up)": "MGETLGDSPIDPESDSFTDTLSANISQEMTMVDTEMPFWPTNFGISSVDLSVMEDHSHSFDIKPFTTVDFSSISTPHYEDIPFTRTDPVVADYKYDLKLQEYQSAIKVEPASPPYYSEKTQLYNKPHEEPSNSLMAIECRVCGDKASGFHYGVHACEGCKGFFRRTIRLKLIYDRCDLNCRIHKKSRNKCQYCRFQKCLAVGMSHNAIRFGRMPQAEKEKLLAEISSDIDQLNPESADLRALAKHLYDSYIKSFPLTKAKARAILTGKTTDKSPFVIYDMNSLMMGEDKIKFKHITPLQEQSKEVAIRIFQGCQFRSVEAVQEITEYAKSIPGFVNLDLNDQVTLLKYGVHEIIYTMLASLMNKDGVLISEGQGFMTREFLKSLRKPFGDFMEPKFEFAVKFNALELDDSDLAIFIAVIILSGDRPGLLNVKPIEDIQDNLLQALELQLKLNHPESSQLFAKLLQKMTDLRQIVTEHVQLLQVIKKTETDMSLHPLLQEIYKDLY", "experiment": "qHTS assay for small molecule agonists of peroxisome proliferator-activated receptor gamma signaling (AID 588536; active means well fitted curve in the direction sought with a large enough effect in the signal ratio, with a control signal flat, not every such curve was filed as active; the % refers to the signal ratio)", "how_it_was_run": "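This is an agonist-mode beta-lactamase reporter assay in HEK293 PPAR-gamma-UAS-bla cells with 1% charcoal/dextran FBS. Compound titrations ran 16 h at 37 C before CCF4 detection. EC50 and efficacy are Hill fits scaled to 2 uM rosiglitazone (100%) and DMSO basal.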"}, "[16]": {"experiment": "qHTS assay for small molecule activators of the p53 signaling pathway (AID 651743; active means well fitted activation curve with a large enough effect in the signal ratio, not every such curve was filed as active; the % refers to the signal ratio)", "conditions": "HCT-116 p53RE-bla, beta-lactamase FRET ratio, 16 h; activation: stronger effect = higher value", "how_it_was_run": "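Following 16 hours of compound exposure at 37 C, HCT-116 cells bearing the p53RE-bla reporter were loaded with LiveBLAzer B/G FRET substrate for 2 hours at room temperature and fluorescence intensity was recorded.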"}, "[17]": {"experiment": "qHTS assay for small molecule activators of the nuclear factor-kappa B (NF-kB) signaling pathway (AID 651749; active means well fitted activation curve with a large enough effect in the signal ratio; the % refers to the signal ratio)", "conditions": "NF-kB-bla ME-180 cells, beta-lactamase FRET ratio, 16 h; stronger effect = higher value", "how_it_was_run": "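In this qHTS format, compounds acting as activators increase NF-kB-driven beta-lactamase in ME-180 cells, measured as disrupted FRET after 16 hr exposure at 37C and 5% CO2.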"}, "[18]": {"experiment": "qHTS assay for small molecule disruptors of the mitochondrial membrane potential - 1 hr assay (AID 651754; calls by dose curve; further: nearly all actives have a fitted effect of over 35% in size)", "how_it_was_run": "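Loss of mitochondrial potential shifts the cationic dye from red mitochondrial aggregates to green cytoplasmic monomers. Cells (HepG2) are treated with compound for 1 hr before a 30 min dye incubation at 37C.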"}, "[19]": {"biological_target": "Tumor necrosis factor (Homo sapiens) (UniProt P01375)", "sequence (P01375 whole entry, looked up)": "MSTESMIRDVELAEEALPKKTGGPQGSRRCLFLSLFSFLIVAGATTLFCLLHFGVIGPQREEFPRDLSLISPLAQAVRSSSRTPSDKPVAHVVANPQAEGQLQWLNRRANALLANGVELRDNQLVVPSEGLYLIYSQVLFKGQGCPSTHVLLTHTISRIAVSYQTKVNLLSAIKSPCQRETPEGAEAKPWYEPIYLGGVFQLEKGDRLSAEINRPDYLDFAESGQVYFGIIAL", "experiment": "qHTS assay to identify small molecules that stimulate Tumor Necrosis Factor-alpha (TNF-alpha) secretion (AID 651757; active means well fitted curve in the direction sought with a large enough effect in the signal ratio; the % refers to the signal ratio)", "how_it_was_run": "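Human monocytic THP-1 cells are plated, treated with compound and held at 37 C for 17 hrs. Labeled anti-TNF-alpha antibody mixture is then added; after 3 hr at room temperature, TR-FRET signal reports secreted TNF-alpha.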"}},
  "note": "Results filed as inconclusive are left out. Where a call stands in place of a potency, no number is given. Calls of active or inactive are those of the source. Unless noted, the call rests on the fitted dose curve; in most records, active means well fitted curve in the direction sought with a large enough effect; inconclusive means small, poorly fitted or top-dose-only effect, or another doubt; inactive means no such curve, though single readings can be large; an effect the other way counts as inactive or inconclusive.",
  "data": [
    {"smiles": "N.N.N.N.N.N.N.N.N.N.N.N.N.N.O.O.[Ru].[Ru].[Ru]", "values": [
      {"measurement": "Potency", "setting": "[1]", "value": "inactive"},
      {"measurement": "Potency", "setting": "[2]", "value": "inactive"}
    ]},
    {"smiles": "C[C@@H](CN1CCC(Cc2ccccc2)CC1)[C@H](O)c1ccc(O)cc1", "values": [
      {"measurement": "Potency", "setting": "[3]", "value": "inactive"},
      {"measurement": "Potency", "setting": "[1]", "value": "10 µM (active)"},
      {"measurement": "Potency", "setting": "[2]", "value": "5.62 µM (active)"}
    ]},
    {"smiles": "N=C(N)SCc1cccc2c(=O)cc(-c3ccccc3)oc12", "values": [
      {"measurement": "Potency", "setting": "[1]", "value": "inactive"}
    ]},
    {"smiles": "COc1ccccc1OC[C@H](O)CN1CCN(CC(=O)Nc2c(C)cccc2C)CC1", "values": [
      {"measurement": "Potency", "setting": "[2]", "value": "inactive"}
    ]},
    {"smiles": "Cc1cccc(CNc2ncnc3ccc(-c4ccc(C(=O)N(C)C)cc4)cc23)c1", "values": [
      {"measurement": "Potency", "setting": "[3]", "value": "2 µM (active)"},
      {"measurement": "Potency", "setting": "[1]", "value": "inactive"}
    ]},
    {"smiles": "COc1cc(-c2ccc(N=C=O)c(OC)c2)ccc1N=C=O", "values": [
      {"measurement": "Potency", "setting": "[4]", "value": "inactive"},
      {"measurement": "Potency", "setting": "[5]", "value": "inactive"},
      {"measurement": "caspase-3 activation", "setting": "[6]", "value": "2.71% (inactive)"},
      {"measurement": "Potency", "setting": "[7]", "value": "inactive"},
      {"measurement": "Potency", "setting": "[8]", "value": "inactive"},
      {"measurement": "Potency", "setting": "[9]", "value": "inactive"},
      {"measurement": "Potency", "setting": "[10]", "value": "2.37 µM (active)"},
      {"measurement": "outcome", "setting": "[11]", "value": "inactive"}
    ]},
    {"smiles": "CCCCC/C=C\\C[C@H](O)/C=C\\c1cccc(C[C@H](O)CCCCO)n1", "values": [
      {"measurement": "Potency", "setting": "[1]", "value": "inactive"}
    ]},
    {"smiles": "CC(C)S", "values": [
      {"measurement": "activity change, negative = cytotoxicity", "setting": "[12]", "value": "-8.42% (inactive)"},
      {"measurement": "caspase-3 activation", "setting": "[6]", "value": "0.604% (inactive)"},
      {"measurement": "Potency", "setting": "[3]", "value": "inactive"},
      {"measurement": "Potency", "setting": "[7]", "value": "inactive"},
      {"measurement": "activation", "setting": "[13]", "value": "2.41% (inactive)"},
      {"measurement": "max response", "setting": "[14]", "value": -7.04, "unit": "%"},
      {"measurement": "outcome", "setting": "[15]", "value": "inactive"},
      {"measurement": "Potency", "setting": "[8]", "value": "inactive"},
      {"measurement": "Potency", "setting": "[9]", "value": "inactive"},
      {"measurement": "activation", "setting": "[16]", "value": "-1.26% (inactive)"},
      {"measurement": "activation", "setting": "[17]", "value": "-0.169% (inactive)"},
      {"measurement": "Potency", "setting": "[18]", "value": "inactive"},
      {"measurement": "Potency", "setting": "[19]", "value": "inactive"},
      {"measurement": "outcome", "setting": "[11]", "value": "inactive"}
    ]}
  ]
}
